Reference: PubChem BioAssay (NCI)
This is part of a sample that, as a whole, favours compounds with a hit. Of some 79,000 tested, about 15% had one in any assay. The source made the active and inactive calls. No stated cut-off is given here; in the data, active means growth inhibition above about 70%; inactive means the rest.

Tests used:
[1] = NCI Yeast Anticancer Drug Screen. Data for the rad52 strain (AID 147);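 further: 0% = growth of vehicle-treated control cultures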; conditions: S. cerevisiae rad52 mutant growth inhibition, active compounds read high
In short: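 Compounds are applied to a genetically defined yeast strain lacking normal DNA damage repair, and inhibition of growth is expressed relative to cultures given vehicle only.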

[2] = NCI Yeast Anticancer Drug Screen. Data for the wt1 strain (AID 149);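 further: 0% = growth of vehicle-treated wt1 cultures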; conditions: S. cerevisiae wt1 strain (SPY 50644) growth inhibition, active compounds read high
In short: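 Each compound is tested on wt1 yeast and the loss of growth versus vehicle gives the inhibition value.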

[3] = NCI Yeast Anticancer Drug Screen. Data for the rad50EPP+ strain (AID 151);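 further: 0% = growth of vehicle-treated control cultures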; conditions: S. cerevisiae rad50 mutant strain, active compounds read high
In short: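 Compounds were applied to the rad50EPP+ yeast strain, which bears a defined DNA repair alteration, and growth inhibition was determined relative to vehicle-treated cultures.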

[4] = NCI Yeast Anticancer Drug Screen. Data for the mgt1 strain (AID 153); conditions: S. cerevisiae mgt1 mutant growth inhibition, active compounds read high
In short: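 Strain: mgt1 yeast, one of a set carrying defined DNA damage repair or cell cycle control alterations. Compound-treated growth compared with vehicle.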

[5] = NCI Yeast Anticancer Drug Screen. Data for the rad50 strain (AID 155);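 further: 0% = growth of vehicle-only cultures of the same strain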; conditions: S. cerevisiae rad50 strain growth inhibition, active compounds read high
In short: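 Vehicle-treated cultures provide the reference for the growth inhibition reported for compound-exposed, repair-deficient yeast.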

[6] = NCI Yeast Anticancer Drug Screen. Data for the mec2-1 strain (AID 157); conditions: S. cerevisiae mec2-1 strain, active compounds read high
In short: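 Strain: mec2-1 (DNA repair/cell cycle alteration). Compound exposure, then growth measured; inhibition expressed relative to vehicle.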

[7] = NCI Yeast Anticancer Drug Screen. Data for the rad14 strain (AID 159);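 further: 0% = growth of vehicle-treated control cultures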; conditions: S. cerevisiae rad14 strain growth inhibition, active compounds read high
In short: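 Inhibition of growth is reported for a repair-deficient yeast mutant following compound treatment, calculated relative to cultures that received vehicle.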

[8] = NCI Yeast Anticancer Drug Screen. Data for the sgs1 mgt1 strain (AID 161);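 further: 0% = growth of cultures given vehicle only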; conditions: S. cerevisiae sgs1 mgt1 strain, active compounds read high
In short: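 Read-out: growth inhibition vs vehicle controls. Cells: mutant yeast strain deficient in DNA damage repair.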

[9] = NCI Yeast Anticancer Drug Screen. Data for the CLN2oe strain (AID 163);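 further: 0% = growth of vehicle-only control cultures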; conditions: S. cerevisiae CLN2oe strain, active compounds read high
In short: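 Growth of a genetically modified yeast strain is measured after compound exposure and compared with cultures given vehicle alone.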

[10] = NCI Yeast Anticancer Drug Screen. Data for the cln2 rad14 strain (AID 165);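 further: 0% = growth equal to vehicle treated cultures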; conditions: S. cerevisiae cln2 rad14 strain, active compounds read high
In short: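 Compounds are applied to the cln2 rad14 yeast strain, and growth is then compared with that of vehicle-treated cultures to give inhibition.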

[11] = NCI Yeast Anticancer Drug Screen. Data for the bub3 strain (AID 167); conditions: S. cerevisiae bub3 mutant strain, active compounds read high
In short: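 Mutant yeast screening strain plus compound; vehicle-treated cultures serve as the 0% inhibition reference.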

[12] = NCI Yeast Anticancer Drug Screen. Data for the wt2 strain (AID 169); conditions: S. cerevisiae wt2 strain growth inhibition, active compounds read high
In short: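 This strain belongs to a panel of yeast strains with defined genetic alterations in DNA damage repair or cell cycle control. Compounds are applied, and growth inhibition is measured against vehicle-treated cultures.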

[13] = NCI Yeast Anticancer Drug Screen. Data for the mlh1 strain (AID 171);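 further: 0% = growth of vehicle-treated control cultures of the same strain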; conditions: S. cerevisiae mlh1 strain growth inhibition, active compounds read high
In short: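 Growth of the mutant yeast strain after compound exposure, expressed as inhibition relative to vehicle-only controls.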

[14] = NCI Yeast Anticancer Drug Screen. Data for the sgs1 strain (AID 173);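 further: 0% = growth of vehicle-only control cultures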; conditions: S. cerevisiae sgs1 mutant, active compounds read high
In short: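 Growth of a yeast strain bearing a defined genetic alteration is measured after compound treatment. Inhibition is expressed relative to vehicle-only controls.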

[15] = NCI Yeast Anticancer Drug Screen. Data for the mlh1 rad18 strain (AID 175); conditions: S. cerevisiae mlh1 rad18 strain growth inhibition, active compounds read high
In short: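 Read-out is yeast growth inhibition, calculated against vehicle-only controls. The compound was applied to a strain engineered with DNA damage repair alterations.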

[16] = NCI Yeast Anticancer Drug Screen. Data for the rad18 strain (AID 177); conditions: S. cerevisiae rad18 mutant growth inhibition, active compounds read high
In short: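 Growth of the mutant yeast strain after compound exposure, normalised to vehicle-only cultures.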

[17] = at 5.0 µM (retest, dose inferred, filed as 0.5)
[18] = at 50.0 µM (retest, dose inferred, filed as 5.0)

Measured: growth inhibition

CCc1c[n+]([O-])c(C)cc1[N+](=O)[O-]
active: [1]; at 100.0 µM 90% | [3]; at 100.0 µM 85% | [5]; [18] 94% | [5]; at 50.0 µM 73.7% | [5]; at 100.0 µM 87% | [6]; [18] 77% | [6]; at 100.0 µM 92% | [7]; at 33.0 µM 94% | [7]; at 100.0 µM 98% | [8]; [18] 95% | [8]; at 50.0 µM 87.5% | [10]; [18] 94% | [10]; at 50.0 µM 88.2% | [14]; at 33.0 µM 85% | [14]; at 100.0 µM 93% | [15]; [18] 96% | [16]; at 3.7 µM 86% | [16]; at 11.0 µM 92% | [16]; at 33.0 µM 95% | [16]; at 100.0 µM 95%
inactive: [1]; at 1.2 µM 2% | [1]; at 3.7 µM 7% | [1]; at 11.0 µM 21% | [1]; at 33.0 µM 57% | [2]; at 1.2 µM 0% | [2]; at 3.7 µM -1% | [2]; at 11.0 µM 0% | [2]; at 33.0 µM -1% | [2]; at 100.0 µM 13% | [3]; at 1.2 µM -1% | [3]; at 3.7 µM 6% | [3]; at 11.0 µM 25% | [3]; at 33.0 µM 55% | [4]; at 1.2 µM -2% | [4]; at 3.7 µM -2% | [4]; at 11.0 µM -2% | [4]; at 33.0 µM 17% | [4]; at 100.0 µM 22% | [5]; at 1.2 µM 1% | [5]; at 3.7 µM 6% | [5]; [17] 17% | [5]; at 11.0 µM 18% | [5]; at 33.0 µM 53% | [6]; at 1.2 µM -2% | [6]; at 3.7 µM 1% | [6]; [17] -6% | [6]; at 11.0 µM 2% | [6]; at 33.0 µM 27% | [6]; at 50.0 µM 14.9% | [7]; at 1.2 µM 5% | [7]; at 3.7 µM 12% | [7]; at 11.0 µM 48% | [8]; [17] 45% | [9]; at 1.2 µM -2% | [9]; at 3.7 µM -4% | [9]; at 11.0 µM -5% | [9]; at 33.0 µM -14% | [9]; at 100.0 µM -2% | [10]; [17] 21% | [11]; at 1.2 µM -4% | [11]; at 3.7 µM -8% | [11]; [17] 8% | [11]; at 11.0 µM -14% | [11]; at 33.0 µM -20% | [11]; [18] 52% | [11]; at 50.0 µM -29.3% | [11]; at 100.0 µM -2% | [12]; at 1.2 µM 0% | [12]; at 3.7 µM 0% | [12]; at 11.0 µM 2% | [12]; at 33.0 µM 5% | [12]; at 100.0 µM 21% | [13]; at 1.2 µM -1% | [13]; at 3.7 µM -1% | [13]; at 11.0 µM 3% | [13]; at 33.0 µM 7% | [13]; at 100.0 µM 29% | [14]; at 1.2 µM 10% | [14]; at 3.7 µM 31% | [14]; at 11.0 µM 63% | [15]; [17] 58% | [15]; at 50.0 µM 65.9% | [16]; at 1.2 µM 56%
